Bioassay records (PubChem)
RE007 growth inh: qHTS Assay for Inhibitors of the HIV-1 protein Vpr. S. pombe RE007 Vpr strain, BacTiter-Glo ATP luminescence, 24 h. Potency, µM (doses to about 92.2 µM), without a hit: top-dose activity change, negative = less growth, usual class: inhibitors. actives 0.21% (n = 360,000); active = well fitted falling curve with a large enough effect; inconclusive = small, poorly fitted or top-dose-only effect; inactive = no such curve, though single readings can be large or run the other way; note: nearly all actives have a fitted effect of over 50% in size
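Fission yeast RE007 carrying one integrated HIV-1 vpr copy, seeded at OD 0.01 in PMG+AL medium with 23 nL pinned compound. Grown 24 h at 30 degrees; viability read by BacTiter-Glo luminescence after 5 min.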
Giardia FBPA inh-1: qHTS Assay for Inhibitors of Fructose-1,6-bisphosphate Aldolase from Giardia Lamblia; actives 0.71% (n = 290,000); A8B2U2; purified Giardia FBPA; Potency, µM (top dose mostly 59.6 µM), for inactives: top-dose activity, negative = inhibition, actives largely listed as inhibitors; AID 2451, 2010; note: nearly all actives have a fitted effect of over 55% in size
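Giardia FBPA (40 nM reagent) was preincubated 10 min at RT with compound (up to 57.5 uM final), then substrate plus GAPDH/TPI/NAD/arsenate coupling system with diaphorase/resazurin was added; resorufin fluorescence (525/598 nm) was read after 20 min.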
Tb PYK inh: qHTS of Trypanosoma Brucei Inhibitors; pyruvate kinase (Trypanosoma brucei), Q57TT1; TbPYK enzyme, Kinase-Glo Plus ATP luminescence, 45 min; Potency, µM (titrated, usually from 76.8 µM), inactives show at the highest dose activity, negative = inhibition, actives largely listed as inhibitors; actives 0.12% (n = 410,000); AID 624173, 2012; note: nearly all actives have a fitted effect of over 50% in size
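Luminescence from Kinase-Glo Plus, added after a 45-minute room-temperature reaction, served as the end-point read-out. The enzyme and substrate were preincubated with compound before ADP (130 uM final) initiated turnover. Concentration-effect curves came from normalized qHTS data.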
LmPK inhibitor: qHTS Assay for Inhibitors of Leishmania Mexicana Pyruvate Kinase (LmPK); purified LmPK, Kinase-Glo ATP luminescence, 1 h; Potency, µM (doses to about 57.5 µM), for the others: at the highest dose activity change, negative = inhibition, actives largely listed as inhibitors; actives 0.37% (n = 290,000); AID 1721, 2009
Target sequence (Q27686 whole entry, looked up): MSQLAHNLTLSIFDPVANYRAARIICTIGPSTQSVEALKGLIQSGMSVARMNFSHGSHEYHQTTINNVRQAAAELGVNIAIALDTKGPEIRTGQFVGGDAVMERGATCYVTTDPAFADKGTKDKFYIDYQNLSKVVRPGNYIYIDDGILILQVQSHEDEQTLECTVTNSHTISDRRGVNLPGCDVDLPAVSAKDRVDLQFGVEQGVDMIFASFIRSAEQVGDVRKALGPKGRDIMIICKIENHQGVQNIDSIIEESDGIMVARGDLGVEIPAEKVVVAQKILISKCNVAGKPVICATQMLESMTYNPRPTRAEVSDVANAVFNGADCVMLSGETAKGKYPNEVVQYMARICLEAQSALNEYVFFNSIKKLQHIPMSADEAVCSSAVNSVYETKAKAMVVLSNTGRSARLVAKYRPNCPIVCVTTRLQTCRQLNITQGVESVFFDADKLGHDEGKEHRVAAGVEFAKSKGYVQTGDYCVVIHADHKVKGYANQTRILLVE
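Kinase-Glo luminescence read after 1 h RT reaction of 0.1 nM LmPK with 0.5 mM PEP and 0.1 mM ADP. Activity scaled between uninhibited and enzyme-free controls.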
Giardia growth: qHTS Assay for Inhibitors of Fructose-1,6-bisphosphate Aldolase from Giardia Lamblia: Giardia lamblia growth inhibition; shares compounds with Giardia FBPA inh-1; Giardia lamblia trophozoite growth inhibition; Potency, µM (highest dose often 57.5 µM), for inactives: at the highest dose activity change, negative = inhibition, usual class: inhibitors; actives 5% (n = 1,500); AID 2785, 2010;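 note: trophozoites exposed to compound for 48 h at 37 °C; nearly all actives have a fitted effect of over 70% in size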
Mammal cell tox: qHTS Assay for Inhibitors of Fructose-1,6-bisphosphate Aldolase from Giardia Lamblia: Mammalian cellular toxicity; mammalian cell viability counter-screen, qHTS; shares compounds with Giardia FBPA inh-1; actives 4% (n = 1,500); Potency, µM (titrated, usually from 57.5 µM), without a hit: top-dose viability change, negative = toxicity, hits mostly inhibitors; AID 2786, 2010;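 note: Chinese hamster ovary cells used as mammalian cytotoxicity surrogate; viability measured as cellular ATP by luminescence; compound exposure lasted 48 h before reading; nearly all actives have a fitted effect of over 60% in size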
Giardia FBPA inh-2: qHTS Assay for Inhibitors of Fructose-1,6-bisphosphate Aldolase from Giardia Lamblia: Primary screen confirmation; shares compounds with Giardia FBPA inh-1; purified Giardia aldolase enzyme activity, qHTS; Potency, µM (titrated, usually from 57.5 µM), without a hit: at the top dose activity change, negative = inhibition, hits mostly inhibitors; actives 5% (n = 1,500); AID 2787, 2010; note: nearly all actives have a fitted effect of over 45% in size
Rabbit FBPA inh: qHTS Assay for Inhibitors of Fructose-1,6-bisphosphate Aldolase from Giardia Lamblia: Rabbit FBPA Selectivity. Potency, µM (top dose mostly 57.5 µM), without a hit: at the top dose activity, negative = inhibition, actives largely listed as inhibitors. shares compounds with Giardia FBPA inh-1. Rabbit muscle FBPA enzyme inhibition, selectivity counter-screen. actives 4% (n = 1,500); note: nearly all actives have a fitted effect of over 60% in size
GAPDH counter: qHTS Assay for Inhibitors of Fructose-1,6-bisphosphate Aldolase from Giardia Lamblia: Coupling assay counterscreen confirmation. GAPDH coupling enzyme counterscreen, biochemical, qHTS. shares compounds with Giardia FBPA inh-1. Potency, µM (series often up to 57.5 µM), inactives show top-dose activity change, negative = inhibition, hits mostly inhibitors. actives 6% (n = 1,500); note: nearly all actives have a fitted effect of over 55% in size
* marks the source's active call; other numbers are inactive results; ? = inconclusive; · = no result shown; [ ] = remark or other dose. Compounds with a hit are over-represented: about 0.95% of the library has one in this group of screens. Unless noted, calls come from the whole dose curve; as a rule, active = well fitted curve in the direction sought with a large enough effect; inconclusive = small, poorly fitted or top-dose-only effect, or another doubt; inactive = no such curve, though single readings can be large; an effect the other way counts as inactive or inconclusive. % is set by controls: 0 for no effect and ±100 for the full control effect; potency is the fitted concentration of half-maximal effect.

SMILES | RE007 growth inh | Giardia FBPA inh-1 | Tb PYK inh | LmPK inhibitor | Giardia growth | Mammal cell tox | Giardia FBPA inh-2 | Rabbit FBPA inh | GAPDH counter
CC(C(Sc1ccccc1N)c1ccccc1)[N+](=O)[O-] (stereo not given) | -29% | 20µM* | 25µM* | 6% | ? | 32µM* | 5% | 9% | -4%
Cc1ccc(-n2c(=O)c3c(C)c(C)sc3n(CC(=O)NCc3ccccc3)c2=O)cc1C | · | · | -4% | · | · | · | · | · | ·
COc1ccc(N=Cc2cc(Cc3ccccc3Cl)cc([N+](=O)[O-])c2O)cc1OC | 11% | 0.56µM* | 2% | 1% | 2%[10.4 µM] | 11% | ? | -21% | -26%
COC(=O)c1ccccc1NC(=O)C1=CC(c2ccc3c(c2)OCO3)=NS(=O)(=O)N1C | · | · | 6% | · | · | · | · | · | ·
CCC1CCCCC1 | · | 5% | · | · | · | · | · | · | ·
COc1cc(OC)c2c(C)c(CC(=O)NCCc3ccccc3OC)c(=O)oc2c1 | · | · | 3% | · | · | · | · | · | ·
Nc1ccc2nc(CCCCc3nc4ccccc4[nH]3)[nH]c2c1 | 1% | 13µM* | 6% | -1% | 41% | -8% | -23% | -9% | -6%
O=C(Nc1ccc(Cl)c(S(=O)(=O)N2CCOCC2)c1)c1cn2ccccc2n1 | -6% | 4% | 0% | 2% | · | · | · | · | ·
CC1CCN(C(=O)c2ccc3c(c2)N(Cc2ccccc2)C(=O)c2ccccc2S3(=O)=O)CC1 | · | · | 0% | · | · | · | · | · | ·
Nc1nnc(-c2ccco2)s1 | 0% | 6.3µM* | 1% | 4% | 5% | -14% | 1% | 4% | 1%
CC(=O)NC(c1cccs1)c1cc([N+](=O)[O-])c2cccnc2c1O (stereo not given) | 0% | ? | 5% | 0% | 1%[38.3 µM] | 29µM* | ? | ? | 13µM*
Cc1ccc(CNC(=O)C2CCN(c3nc4ccc(C)cc4[nH]3)CC2)cc1 | · | · | 6%[15.4 µM] | · | · | · | · | · | ·
Cc1ccc(Cl)cc1NC(=O)c1cc2c(=O)n3cccc(C)c3nc2n1C | · | · | -4% | · | · | · | · | · | ·
O=C(NNC(=O)c1ccc(Cl)cc1Cl)c1cnccn1 | -6% | 20µM* | 6% | 3% | 8.9µM* | -8% | -5% | 5% | -1%
O=C(NNC(=S)Nc1ccc(Cl)c(Cl)c1)c1ccccn1 | 6% | 14µM* | -4% | 0% | -15%[10.4 µM] | ? | 28% | 15% | 18%
O=C(C1=NN[C@@H]2C(=O)N(c3cccc(F)c3)C(=O)[C@H]12)c1cnccn1 | 2% | 16µM* | 4% | 1% | ? | -9% | 0% | 6% | 10%
Cc1ccc(N=Cc2cc(Cc3ccccc3Cl)cc([N+](=O)[O-])c2O)c(O)c1 | -27% | ? | -3% | -5% | · | · | · | · | ·
Oc1[nH]c2ccccc2c1N=NC(=S)N1CCOCC1 | 9% | 18µM* | ? | 22µM* | 2%[10.4 µM] | 40µM* | 10% | 0% | -8%
